Read-out in test [1]: Interleukin-6 (IL6), IL6 (gene 3569)
The test can be described thus: BSK_CASM3C_IL6: BioMAP Diversity Plus: CASM3C Assay for Interleukin-6 (IL6) Biomarker Activity for (AID 2283040). As to conditions: primary human coronary artery smooth muscle cells; actives raise or lower the signal.

Read-out in test [2]: Tissue plasminogen activator (tPA), PLAT (gene 5327)
The test can be described thus: BSK_BE3C_tPA: BioMAP Diversity Plus: BE3C Assay for Tissue plasminogen activator (tPA) Biomarker Activity (AID 2283041).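 For outcome: tPA level quantified by ELISA one day after compound addition.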 The following applies: primary human bronchial epithelial cells; actives raise or lower the signal. The gist of the method: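 Human primary bronchial epithelial cells were dosed with chemical and tPA biomarker levels measured by ELISA 24 hours later. Activity was fitted bidirectionally against DMSO as negative control and baseline.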

Read-out in test [3]: Interleukin-8 (IL8), CXCL8 (gene 3576)
Briefly: BSK_CASM3C_IL8: BioMAP Diversity Plus: CASM3C Assay for Interleukin-8 (IL8) Biomarker Activity (AID 2283042).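 Note: IL-8 protein level quantified by ELISA.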 The following applies: primary human coronary artery smooth muscle cells; actives raise or lower the signal.

Read-out in test [4]: Human Leukocyte Antigen - DR isotype (HLADR), HLA-DRA (gene 3122)
The test can be described thus: BSK_CASM3C_HLADR: BioMAP Diversity Plus: CASM3C Assay for Human Leukocyte Antigen - DR isotype (HLADR) Biomarker Activity (AID 2283043).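 Note: cell-surface HLA-DR protein level quantified by ELISA.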 As to conditions: primary human coronary artery smooth muscle cells; actives raise or lower the signal.

Read-out in test [5]: Macrophage colony-stimulating factor (MCSF), CSF1 (gene 1435)
Briefly: BSK_CASM3C_MCSF: BioMAP Diversity Plus: CASM3C Assay for Macrophage colony-stimulating factor (MCSF) Biomarker Activity (AID 2283044).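 Note: M-CSF protein amount quantified by ELISA after 24 h exposure.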 As to conditions: primary human coronary artery smooth muscle cells; actives raise or lower the signal.

Read-out in test [6]: Low-density lipoprotein receptor (LDLR), LDLR (gene 3949)
The test can be described thus: BSK_CASM3C_LDLR: BioMAP Diversity Plus: CASM3C Assay for Low-density lipoprotein receptor (LDLR) Biomarker Activity (AID 2283045).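 Note: LDLR protein level on the cell surface quantified by ELISA.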 The following applies: primary human coronary artery smooth muscle cells; actives raise or lower the signal.

Read-out in test [7]: Monocyte Chemoattractant Protein-1 (MCP1), CCL2 (gene 6347)
The test can be described thus: BSK_CASM3C_MCP1: BioMAP Diversity Plus: CASM3C Assay for Monocyte Chemoattractant Protein-1 (MCP1) Biomarker Activity (AID 2283046).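 Note: MCP-1 level quantified by ELISA 24 h after dosing.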 The following applies: primary human coronary artery smooth muscle cells; actives raise or lower the signal.

Test [8] can be described thus: BSK_CASM3C_Proliferation: Cell Proliferation Assessment in the BioMAP Diversity Plus: CASM3C Assay (AID 2283047).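 Note: sulforhodamine B total protein stain as relative cell number at 560 nm; sub-confluent cells exposed 48 h before staining; fitted both ways against DMSO so gain or loss of cell number.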 The following applies: primary human coronary artery smooth muscle cells.
Read-out in test [9]: Monokine induced gamma interferon (MIG), CXCL9 (gene 4283)
The test can be described thus: BSK_CASM3C_MIG: BioMAP Diversity Plus: CASM3C Assay for Monokine induced gamma interferon (MIG) Biomarker Activity (AID 2283048).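 Note: MIG protein level measured by ELISA.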 As to conditions: primary human coronary artery smooth muscle cells; actives raise or lower the signal.

Read-out in test [10]: serum amyloid A (SAA), SAA1 (gene 6288)
Briefly: BSK_CASM3C_SAA: BioMAP Diversity Plus: CASM3C Assay for serum amyloid A (SAA) Biomarker Activity (AID 2283049).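 Note: SAA protein level quantified by ELISA.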 The following applies: primary human coronary artery smooth muscle cells; actives raise or lower the signal.

Test [11] is described as follows: BSK_CASM3C_SRB: Viability Assessment in the BioMAP Diversity Plus: CASM3C Assay (AID 2283050).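 Note: total protein by SRB staining as cytotoxicity measure in parallel cultures.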 The following applies: primary human coronary artery smooth muscle cells.
Read-out in test [12]: Thrombomodulin, THBD (gene 7056)
Briefly: BSK_CASM3C_Thrombomodulin: BioMAP Diversity Plus: CASM3C Assay for Thrombomodulin Biomarker Activity (AID 2283051).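 Note: thrombomodulin protein level measured by ELISA 24 h after dosing.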 The following applies: primary human coronary artery smooth muscle cells; actives raise or lower the signal.

Read-out in test [13]: Tissue Factor, F3 (gene 2152)
The test can be described thus: BSK_CASM3C_TissueFactor: BioMAP Diversity Plus: CASM3C Assay for Tissue Factor Biomarker Activity (AID 2283052).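 Note: cell surface tissue factor protein level read by ELISA.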 As to conditions: primary human coronary artery smooth muscle cells; actives raise or lower the signal.

Read-out in test [14]: Urokinase-type plasminogen activator receptor (uPAR), PLAUR (gene 5329)
The test can be described thus: BSK_CASM3C_uPAR: BioMAP Diversity Plus: CASM3C Assay for Urokinase-type plasminogen activator receptor (uPAR) Biomarker Activity (AID 2283054).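 Note: cell-surface uPAR protein level quantified by ELISA.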 As to conditions: primary human coronary artery smooth muscle cells; actives raise or lower the signal.

Read-out in test [15]: Vascular cell adhesion molecule 1 (VCAM1), VCAM1 (gene 7412)
Briefly: BSK_CASM3C_VCAM1: BioMAP Diversity Plus: CASM3C Assay for Vascular cell adhesion molecule 1 (VCAM1) Biomarker Activity (AID 2283055).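 Note: VCAM-1 protein level quantified by ELISA on the cells.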 The following applies: primary human coronary artery smooth muscle cells; actives raise or lower the signal.

Read-out in test [16]: Epidermal growth factor receptor (EGFR), EGFR (gene 1956)
Briefly: BSK_hDFCGF_EGFR: BioMAP Diversity Plus: hDFCGF Assay for Epidermal growth factor receptor (EGFR) Biomarker Activity (AID 2283057). As to conditions: primary human foreskin fibroblasts; actives raise or lower the signal. The method in brief:
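Primary human foreskin fibroblasts were exposed to compound for 24 h, after which cell-surface EGFR was quantified by ELISA. Activity was fitted bidirectionally against the DMSO negative control as baseline.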

Read-out in test [17]: Interleukin-8 (IL8), CXCL8 (gene 3576)
The test can be described thus: BSK_hDFCGF_IL8: BioMAP Diversity Plus: hDFCGF Assay for Interleukin-8 (IL8) Biomarker Activity (AID 2283058). The following applies: primary human foreskin fibroblasts; actives raise or lower the signal. The gist of the method:
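IL-8 levels read by ELISA at 24 hours after dosing human skin fibroblast cultures. Parallel SRB staining assessed overt cytotoxicity, and gain or loss of signal was fitted against DMSO control.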

The nature of test [18]: BSK_hDFCGF_Proliferation: Cell Proliferation Assessment in the BioMAP Diversity Plus: hDFCGF Assay (AID 2283059).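 Note: curves fitted for both rise and fall of signal versus DMSO baseline.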 As to conditions: primary human foreskin fibroblasts. The gist of the method:
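Total protein read at 560 nm after 0.1% SRB staining of TCA-fixed human skin fibroblasts, […]. Activity is fitted in both directions relative to DMSO as baseline.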

Read-out in test [19]: Interferon-gamma inducible Protein 10 (IP10), CXCL10 (gene 3627)
Briefly: BSK_hDFCGF_IP10: BioMAP Diversity Plus: hDFCGF Assay for Interferon-gamma inducible Protein 10 (IP10) Biomarker Activity (AID 2283053). The following applies: primary human foreskin fibroblasts; actives raise or lower the signal. The gist of the method:
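Human foreskin fibroblast primary cells (hDFCGF system) were dosed with chemical and assayed at 24 h; IP-10 measured by ELISA. Activity fitted bidirectionally relative to DMSO negative control as baseline.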

Read-out in test [20]: Collagen III, COL3A1 (gene 1281)
Briefly: BSK_hDFCGF_CollagenIII: BioMAP Diversity Plus: hDFCGF Assay for Collagen III Biomarker Activity (AID 2283056). As to conditions: primary human foreskin fibroblasts; actives raise or lower the signal. The method in brief: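 ELISA readout of Collagen III in human dermal (foreskin) fibroblasts, taken 24 h post-treatment. Gain or loss relative to DMSO vehicle fitted in both directions.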

The structures appear in SMILES notation. More than one record can exist for a structure, and the calls need not agree. Active and inactive are the calls of the source. Rule for the calls: active = hit-call score of the fitted dose curve at least 0.9, where 1 is the maximum; inactive = score below 0.9.

We go through six compounds from PubChem BioAssay (EPA / NIEHS).

In the case of `CC(O)C(F)(F)C(F)(F)F` (stereo not given), the result in test [1], in test [2], in test [3], in [4], in test [5] and in [6] was inactive. The result in test [7], in test [8], in [9], in test [10], in test [11] and in [12] was inactive. In addition, the outcome in test [13], in test [14], in test [15], in test [16], in test [17] and in [18] was inactive. In addition, the AC50 – broadly, the midpoint of the concentration-response curve, whichever way the signal moves – in [12] is 3.08 µM (active).

As to `Cc1c([N+](=O)[O-])cc2c(c1[N+](=O)[O-])C(C)(C)CC2(C)C`, the outcome in test [1], in [3], in test [7], in [8], in [9] and in test [10] was inactive. The outcome in test [11], in [13], in [19], in test [15], in test [16] and in test [17] was inactive. Further, the AC50 in test [2] is 10.6 µM (active); in test [4], 1.74 µM (active); in test [5] it was 0.378 µM (active); in test [6] it was 5.44 µM (active); in test [12], 7.74 µM (active); in [14], 0.384 µM (active). In addition, the AC50 is 3.32 µM (active) in test [20] and 20 µM (active) in test [18].

In the case of `CCCCN(CCCC)SN(C)C(=O)Oc1cccc2c1OC(C)(C)C2`, the result in [1], in test [2], in test [3], in test [7], in test [9] and in [13] was inactive. Further, the outcome in [14] and in test [16] was inactive. Moreover, the AC50 in test [4] was 29.1 µM (active); in test [5], 11.4 µM (active); in test [6] it was 36.6 µM (active); in test [8], 27.1 µM (active); in test [10] it was 31.3 µM (active); in test [11] it was 33.7 µM (active). Besides, the AC50 in test [12] was 29.1 µM (active); in test [19] it was 8.12 µM (active); in test [15] it was 13.4 µM (active); in [17] it was 16.2 µM (active); in test [18], 6.34 µM (active).

Take `c1cc2c3c(cccc3c1)CC2`: the result in test [1], in test [2], in [3], in test [4], in [5] and in [6] was inactive. The outcome in [7], in test [8], in test [9], in test [10], in test [11] and in test [12] was inactive. For the same compound, the result in [13], in test [14], in test [15], in test [20], in [16] and in test [17] was inactive. In addition, the result in test [18] was inactive.

Regarding `CCCCC(CC)COP(=O)(Oc1ccccc1)Oc1ccccc1` (stereo not given), the outcome in [1], in [3], in test [4], in test [5], in test [6] and in test [7] was inactive. Further, the outcome in test [8], in [9], in test [10], in [12], in test [13] and in [14] was inactive. In addition, the result in test [15] and in test [16] was inactive. For the same compound, the concentration at half-maximal activity (AC50) in [2] is 3.09 µM (active); in [11], 20 µM (active); in [20], 2.39 µM (active); in test [17] it was 11.9 µM (active); in test [18], 6.04 µM (active).

In the case of `NC(=O)C(F)(F)C(F)(F)F`, the result in test [1], in test [2], in [3], in test [4], in test [5] and in test [6] was inactive. Besides, the result in [7], in test [8], in test [9], in test [10], in test [11] and in test [12] was inactive. Also, the outcome in test [13], in [19], in [14], in test [15], in test [16] and in test [17] was inactive. Besides, the outcome in test [18] was inactive.
